# The full ranking holds about 1,600 compounds; the median of “Hit score” is about 0.13, and the highest 2% start at about 0.46. Shown is part of a subset that was picked to be rich in the highest values.
# System: SARS-CoV-2
# Test: Antiviral activity against SARS-CoV-2 (USA-WA1/2020 strain) measured by imaging in HRCE cells at MOI 0.4 after 96 hrs (reported as hit score from 0-1 for on-disease vs off-disease activity: scores >0.6 considered hits)
# Assay type: functional, Homo sapiens
row,SMILES,Hit score
1,NS(=O)(=O)c1cc(-c2nnn[nH]2)c(NCc2cccs2)cc1Cl [AZOSEMIDE],0.09549
2,N#Cc1ccnc(N2C(=O)CC[C@H]2C(=O)N(c2cncc(F)c2)[C@H](C(=O)NC2CC(F)(F)C2)c2ccccc2Cl)c1 [IVOSIDENIB],0.2722
3,O=c1ncnc2n([C@H]3O[C@@H](CO)[C@H](O)[C@@H]3O)[nH]cc1-2 [ALLOPURINOL RIBOSIDE],0.1953
4,CCCC[C@H](NC(=O)[C@@H]1[C@@H]2[C@H](CN1C(=O)[C@@H](NC(=O)NC1(CS(=O)(=O)C(C)(C)C)CCCCC1)C(C)(C)C)C2(C)C)C(=O)C(=O)NC1CC1,0.1004
5,CCc1cc2c(cc1CC)CC(NC[C@H](O)c1ccc(O)c3[nH]c(=O)ccc13)C2 [INDACATEROL],-0.2891
6,COc1cc2nccc(Oc3ccc(NC(=O)Nc4cc(C)on4)c(Cl)c3)c2cc1OC [TIVOZANIB],0.1611
7,CC(C)(C)NCC(O)COc1cc(Cl)ccc1Cl (centres undefined) [CLORANOLOL],0.4962
8,O=C(O)c1cccc(-c2noc(-c3ccccc3F)n2)c1,0.2151
9,O=C1NC(c2ccccc2)(c2ccccc2)C(=O)N1COP(=O)(O)O [FOSPHENYTOIN],-0.01075
10,Cc1ccc(NC(=O)c2ccc(CN3CCN(C)CC3)cc2)cc1Nc1nccc(-c2cccnc2)n1 [IMATINIB],0.06765
11,C[C@H]1c2cccc(O)c2C(=O)C2=C(O)[C@]3(O)C(=O)C(C(N)=O)=C(O)[C@@H](N(C)C)[C@@H]3[C@@H](O)[C@@H]21.O [DOXYCYCLINE],-0.02175
12,COc1ccc2c3c1O[C@H]1C[C@@H](O)C=C[C@@]31CCN(C)C2 [GALANTAMINE],0.2532
13,C=C1CC[C@H](O)C/C1=C/C=C1\CCC[C@]2(C)[C@@H]([C@H](C)CC[C@@H](O)C(C)(C)O)CC[C@@H]12 [SECALCIFEROL],0.3632
14,Cc1cn(-c2cc(NC(=O)c3ccc(C)c(Nc4nccc(-c5cccnc5)n4)c3)cc(C(F)(F)F)c2)cn1 [NILOTINIB],0.4816
15,C[C@]1(Cn2ccnn2)[C@H](C(=O)O)N2C(=O)C[C@H]2S1(=O)=O [TAZOBACTAM],0.04532
16,CC(C)/N=c1\cc2n(-c3ccc(Cl)cc3)c3ccccc3nc-2cc1Nc1ccc(Cl)cc1 [CLOFAZIMINE],0.5936
17,CCCCCCCCCCCC(=O)OCC(O)CO (centres undefined) [GLYCEROL MONOLAURATE],0.1728
18,C[C@H](C(=O)O)c1ccc(-c2ccccc2)c(F)c1 [ESFLURBIPROFEN],0.1907
19,C=C1CC[C@H](O)C/C1=C/C=C1\CCC[C@]2(C)[C@@H]([C@H](C)CCCC(C)(C)O)CC[C@@H]12 [CALCIFEDIOL ANHYDROUS],0.4579
20,CN[C@@H](C)[C@H](O)c1ccccc1.Cl [EPHEDRINE HYDROCHLORIDE],0.3718
21,O=C(Nc1c(Cl)cncc1Cl)c1ccc(OC(F)F)c(OCC2CC2)c1 [ROFLUMILAST],0.1334
22,Cc1nc2ccccc2n1Cc1ccc(Cl)cc1 [CHLORMIDAZOLE],-0.04269
23,C=C1/C(=C\C=C2/CCC[C@]3(C)[C@@H]([C@H](C)/C=C/[C@@H](O)C4CC4)CC[C@@H]23)C[C@@H](O)C[C@@H]1O [CALCIPOTRIENE],0.6212

row,SMILES,Hit score
1,CCC(=O)NC[C@@H]1C[C@H]1c1cccc2c1CCO2 [TASIMELTEON],0.1536
2,O=[N+]([O-])c1cncn1CCN1CCOCC1 [NIMORAZOLE],0.1444
3,CC(C)(C)NCC(O)COc1cccc2c1CCC(=O)N2 (centres undefined) [CARTEOLOL],0.1646
4,N[C@@H](CCN[C@@H](CCN1CC[C@H]1C(=O)O)C(=O)O)C(=O)O,0.1041
5,C=C1CC[C@H](O)C/C1=C/C=C1\CCC[C@]2(C)[C@@H]([C@H](C)CCCC(C)C)CC[C@@H]12 [CHOLECALCIFEROL],0.2186
6,CC1(C)S[C@@H]2[C@H](NC(=O)[C@H](N)c3ccc(O)cc3)C(=O)N2[C@H]1C(=O)[O-].[Na+] [AMOXICILLIN SODIUM],0.05468
7,CCN(CC)C(=O)Nc1ccc(OCC(O)CNC(C)(C)C)c(C(C)=O)c1 (centres undefined) [CELIPROLOL],0.5089
8,C=CCN1CC[C@]23c4c5ccc(O)c4O[C@H]2[C@@H](OCCOCCOCCOCCOCCOCCOCCOC)CC[C@@]3(O)[C@H]1C5 [NALOXEGOL],0.106
9,CS(=O)(=O)c1ccc(C(=O)Nc2ccc(Cl)c(-c3ccccn3)c2)c(Cl)c1 [VISMODEGIB],0.5244
10,CO[C@@]1(NC(=O)CSC[C@@H](N)C(=O)O)C(=O)N2C(C(=O)O)=C(CSc3nnnn3C)CS[C@@H]21 [CEFMINOX],0.1316
11,O=C(O)c1ccc2c(c1)nc(Nc1cccc(Cl)c1)c1ccncc12 [SILMITASERTIB],0.7608
12,CCCCCCCC/C=C/CCCCCCCC(=O)OC[C@H]1O[C@@H](n2ccc(N)nc2=O)C(F)(F)[C@@H]1O [GEMCITABINE ELAIDATE],0.08488
13,CCCCc1oc2ccc(NS(C)(=O)=O)cc2c1C(=O)c1ccc(OCCCN(CCCC)CCCC)cc1 [DRONEDARONE],0.03796
14,COc1cccc(Nc2c(C(N)=O)cnc3c(C)cc(S(=O)(=O)c4cccc(C(=O)N(C)C)c4)cc23)c1 [GSK-256066],-0.006373
15,CCCC(CCC)C(=O)O.CCCC(CCC)C(=O)[O-].[Na+] [DIVALPROEX SODIUM],0.2277
16,CC(COc1ccccc1Cc1ccccc1)N1CCCCC1 (centres undefined) [BENPROPERINE],0.02777
17,CCCCc1nc(Cl)c(C(=O)O)n1Cc1ccc(-c2ccccc2-c2nn[nH]n2)cc1 [CARBOXYLIC ACID METABOLITE],0.01747
18,OC(CCN1CCCCC1)(c1ccccc1)C1CCCCC1 (centres undefined) [TRIHEXYPHENIDYL],0.4673
19,CN(C)C(=O)Oc1cc(OC(=O)N(C)C)cc(C(O)CNC(C)(C)C)c1 (centres undefined) [BAMBUTEROL],0.1323
20,Cc1cc(S(=O)(=O)[O-])c2c(C)ccc(C(C)C)cc1-2.[Na+] [SODIUM GUALENATE],0.2044
21,C[C@H](Nc1ncnc2nc[nH]c12)c1cc2cccc(Cl)c2c(=O)n1-c1ccccc1 [DUVELISIB],0.6035
22,CN(C)C(=O)c1cc2cnc(Nc3ccc(N4CCNCC4)cn3)nc2n1C1CCCC1 [RIBOCICLIB],0.1227
23,CC(C)OC(=O)[C@H](C)N[P@@](=O)(OC[C@H]1O[C@@H](n2ccc(=O)[nH]c2=O)[C@](C)(F)[C@@H]1O)Oc1ccccc1,0.2594

row,SMILES,Hit score
1,Cc1c(Cl)c(C)[n+]([O-])c(Cl)c1-c1noc(-c2cc(O)c(O)c([N+](=O)[O-])c2)n1 [OPICAPONE],-0.07412
2,N=C(N)c1ccc(/C=C/c2ccc(C(=N)N)cc2O)cc1 [HYDROXYSTILBAMIDINE],0.4886
3,CC1=C(C)C(=O)C(CCCCCCCCCC[P+](c2ccccc2)(c2ccccc2)c2ccccc2)=CC1=O,0.06177
4,CC(C)Cc1ccc(C(C)C(=O)OCc2ccccn2)cc1 (centres undefined) [IBUPROFEN PICONOL],0.1126
5,O=C(C[S+]([O-])Cc1ccco1)NC/C=C\COc1cc(CN2CCCCC2)ccn1 (centres undefined) [LAFUTIDINE],0.2245
6,COC(=O)OCOc1c2n(ccc1=O)N([C@@H]1c3ccccc3SCc3c1ccc(F)c3F)[C@@H]1COCCN1C2=O [BALOXAVIR MARBOXIL],5.7e-05
7,COc1ccccc1OC(=O)c1ccccc1OC(C)=O [GUACETISAL],0.1414
8,Oc1c(Cl)cc(Cl)c(Cl)c1Cc1c(O)c(Cl)cc(Cl)c1Cl [HEXACHLOROPHENE],0.5286
9,C[C@H]1[C@H](OC(=O)CCC(=O)O)O[C@@H]2O[C@@]3(C)CC[C@H]4[C@H](C)CC[C@@H]1[C@@]24OO3 [ARTESUNATE],0.2142
10,O=C1[C@H]2CCCC[C@H]2C(=O)N1CCCCN1CCN(c2nsc3ccccc23)CC1 [PEROSPIRONE],0.1455
11,COc1ccc(C(=O)N2CCN(c3ccc4c(c3)CCC(=O)N4)CC2)cc1OC [VESNARINONE],0.09463
12,COc1cc(C)c2c(Oc3cccc(C(F)(F)F)c3)c(OC)cc(NC(C)CCCN)c2n1.O=C(O)CCC(=O)O (stereo not drawn) [TAFENOQUINE SUCCINATE],0.101
13,CCOC(=O)CSCCC1NC(C(=O)O)CS1 (centres undefined) [LETOSTEINE],0.08225
14,OCC(O)COc1cccc2ccccc12 (centres undefined),0.1908
15,C#C[C@]1(OC(C)=O)CC[C@H]2[C@@H]3CCC4=CC(=O)CC[C@@H]4[C@H]3CC[C@@]21C [NORETHINDRONE ACETATE],0.06494
16,O=C(O)c1cc2ccccc2c(Cc2c(O)c(C(=O)O)cc3ccccc23)c1O [PAMOIC ACID],0.0734
17,O=C(O)c1ccc(NC(=O)[C@H](Cc2ccc(O)cc2)NC(=O)c2ccccc2)cc1 [BENTIROMIDE],0.2686
18,CC1(C)S[C@@H]2[C@H](NC(=O)[C@H](NC(=O)N3CCN(S(C)(=O)=O)C3=O)c3ccccc3)C(=O)N2[C@H]1C(=O)O [MEZLOCILLIN],0.1621
19,CC(C)(C)NC[C@H](O)COc1cccc2c1CCCC2=O [LEVOBUNOLOL],0.1851
20,CCCN1CC(NS(=O)(=O)N(CC)CC)CC2Cc3c(O)cccc3CC21 (centres undefined) [QUINAGOLIDE],0.09123
21,Nc1nc(=O)c2c([nH]1)NC[C@H](CNc1ccc(C(=O)N[C@@H](CCC(=O)O)C(=O)O)cc1)N2C=O [LEVOLEUCOVORIN],0.1157
22,NCCCC[C@H](N)C(=O)O.N[C@@H](CSCC(=O)O)C(=O)O.O,0.1749
23,COc1ccc(CN2CCN(C(c3ccc(F)cc3)c3ccc(F)cc3)CC2)c(OC)c1OC [LOMERIZINE],-0.04979
